# A selection follows.
# aSyn UTR act: Activators working through SNCA 5'UTR binding (MLPCN) | alpha-synuclein 5'UTR reporter, activators screen | activity score, % (tested at 7.5 µM), hits read low | 300,000 tested, 7.1% active | AID 1814; in the data active means activity score below about -60%
# * hit, by the source's call.
SMILES,aSyn UTR act
CCc1cc(C(=O)COc2ccc(F)cc2)c(O)cc1O,-104.4*
COC(=O)c1ccc(COc2ccc(/C=N/Nc3cccc(C(=O)O)c3)cc2)cc1,-84.4*
CCCc1ccc(-c2cc(NC(=O)CSc3n[nH]c(N)n3)n(-c3ccccc3)n2)cc1,-141.4*
CCOC(=O)c1cn(-c2ccc([N+](=O)[O-])cc2)c2cc(Cl)c([N+](=O)[O-])cc2c1=O,-110.0*
O=C(NC1CCCCCCC1)c1c(O)c2ccccc2[nH]c1=O,-99.4*
CC1CCN(c2c([N+](=O)[O-])nn(-c3ccc4c(c3)OCCO4)[n+]2[O-])CC1,-97.5*
CCOC(=O)Cc1csc(N/N=C\c2cccc(Br)c2)n1,-66.1*
O=c1[nH]c(=O)c2nc3c4ccccc4c4ccccc4c3nc2[nH]1,-69.8*
O=C(Nc1cccnc1)c1cn(-c2ccccc2)nc1-c1cccs1,-83.9*
Cc1ccc(O)c(-c2cc(-c3ccc(F)cc3)no2)c1,-108.7*
CCc1nnc(NC(=O)CSc2ccc(-c3nc4ccccc4[nH]3)cn2)s1,-186.8*
O=C(Nc1ccc2c(c1)OCO2)Nc1ccccn1,-85.8*
COCCNC(=O)c1sc2nc(-c3ccccc3)cn2c1C,-76.6*
COC(=O)CCC(=O)Oc1ccc(OC(=O)CCC(=O)OC)cc1,-61.5*
COc1ccc(/C=C/C(=O)NC(=S)NNC(=O)c2cnccn2)cc1,74.8
O=C(CSc1nnc(-c2ccc(OC(F)F)cc2)o1)N1CCOCC1,-67.0*
CCCc1n[nH]c2c1/C(=N/O)CC(c1ccccc1)C2 (stereo not given),69.4
C=CCN=Cc1sc2ccc(OCC)cc2c1O,-115.3*
COc1ccc2c(c1)C(=NO)c1cc(OC)ccc1-2,-82.6*
Cc1nc(NC(=O)CSc2nnnn2C)sc1C,-120.9*
COC(=O)c1ccc(C(=O)NC2CCCc3c2cnn3-c2ccc(C)c(C)c2)cc1 (stereo not given),104.5
Cc1ccc(SCc2cn3cc(Cl)ccc3n2)cc1,-135.9*
Cc1ccc(-n2nnnc2SCC(=O)NC(=O)Nc2ccc3c(c2)OCCO3)cc1,-160.1*
Cc1cccc(C(=O)N2CCCC(c3nc(-c4ccc(C)o4)no3)C2)c1 (stereo not given),-145.0*
Cc1cc(C)n2ncc(/C(N)=N/OC(=O)c3ccccc3F)c2n1,-100.1*
SMILES,aSyn UTR act
O=C(CSc1nc2ccccc2[nH]1)c1ccccc1F,-162.2*
Nc1[nH]n(-c2ccccc2)c(=O)c1N=Nc1ccccc1,-138.2*
Cc1c2c(nc3ccccc13)CCC(C(C)(C)C)C2 (stereo not given),-116.3*
Cc1nnc2n1N=CC=C(c1ccccc1)S2,-94.0*
Cc1[nH]c2ccccc2c1/C=N/NC(=O)c1cccc([N+](=O)[O-])c1,-64.6*
O=C1c2ccccc2S(=O)(=O)N1CC1CC(c2ccccc2)=NO1 (stereo not given),-143.7*
COc1ccc(-c2ccc(SCC(=O)Nc3cccc(C(C)=O)c3)nn2)cc1OC,-82.3*
COc1ccc(/C=C/C(=O)c2ccc([N+](=O)[O-])o2)cc1,-61.7*
c1ccc2[nH]c(NCc3ccc4c(c3)OCO4)nc2c1,-179.5*
Fc1ccc(/C=N/NC2=Nc3cccc4cccc2c34)cc1,-294.1*
Cc1ccc(-c2nnc(SCc3ccccc3F)o2)cc1,-80.6*
CC1CCc2nc(NC(=O)C3COc4ccccc4O3)sc2C1 (stereo not given),63.1
O=C(N/N=C/c1cn(-c2ccccc2)nc1-c1ccc2c(c1)OCCO2)c1ccncc1,-98.5*
CCc1cc2c(=O)n(CC(C)C)cnc2s1,-100.7*
CC(=O)c1ccc(N2Cc3ccccc3/C2=N\C(=O)Nc2ccccc2)cc1,-98.5*
CN1C(=O)CSc2ccc(NC(=O)Nc3ccccn3)cc21,-115.6*
CCOC(=O)c1cnn(-c2ccc(C)cc2)c1N,-100.2*
C[C@H](NC(=O)[C@@H]1Cc2ccccc2CN1)C(=O)Nc1ccc2c(c1)OCCO2,-64.7*
Cc1c(/C=N/Nc2ccc(C(=O)O)cc2)c2ccccc2n1C,-118.8*
C/C(CC(=O)Nc1ccc(F)cc1)=N\NC(=O)c1ccccn1,-63.5*
COc1cccc(OCc2cc(C(=O)N3CCCC3c3ccccn3)no2)c1 (stereo not given),-84.3*
O=C1NC(=O)/C(=C\c2ccc(Oc3cnccn3)cc2)S1,-190.6*
COc1ccccc1/C=C/C(=O)Nc1cccnc1Cl,-132.5*
Cc1ccccc1CSc1ccc(-c2ccc3c(c2)OCO3)nn1,-82.8*
CCCCn1cnc2c(oc3ccccc32)c1=O,-120.9*
SMILES,aSyn UTR act
COC(=O)Nc1ccc(OCc2ccccc2)cc1,-111.5*
COCCNc1nc(N)c([N+](=O)[O-])c(NC2CCCCC2)n1,67.7
Nc1cccc(/C=C/c2ccncc2)c1,-68.0*
CCCCC(=O)Nc1nc2c(s1)COc1ccccc1-2,-107.0*
O=C(CN1CCN(CCN2C(=O)c3cccc4cccc(c34)C2=O)CC1)c1ccc(F)cc1,-64.9*
CCC(C)(C)C1CCc2[nH]nc(C(=O)N/N=C(\C)c3ccco3)c2C1 (stereo not given),-135.9*
O=C(NNc1nc(-c2ccc(F)cc2)cs1)c1ccccc1,90.4
Cn1cccc1C1NC(=O)c2c(sc3c2CCC(C(C)(C)C)C3)N1 (stereo not given),-97.1*

# Source: PubChem BioAssay
